Tests used:
Assay in all cases: DAPPL (digital affinity profiling via proximity ligation, sequencing); 10 mM Tris-HCl pH 7.5, 50 mM NaCl, 1 mM DTT, 4% glycerol, room temperature, 30 min; GST-TFs on glutathione beads, 16-mer random dsDNA library, 0.1% formaldehyde crosslink after washing; high values mean tight binding
[1] = molecular target: T1, FEV (Homo sapiens, UniProt Q99581 1-238); conditions: protein: recombinant; tags: N-terminal GST; dsDNA, one strand shown
T1 sequence: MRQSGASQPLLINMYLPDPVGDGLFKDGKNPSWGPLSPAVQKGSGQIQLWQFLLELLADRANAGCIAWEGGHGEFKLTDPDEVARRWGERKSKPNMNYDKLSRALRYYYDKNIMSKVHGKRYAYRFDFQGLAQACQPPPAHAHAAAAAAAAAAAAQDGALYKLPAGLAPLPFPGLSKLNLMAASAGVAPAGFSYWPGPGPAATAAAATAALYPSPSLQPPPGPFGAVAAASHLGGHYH
In short: (§1)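 Binding signal is given per hexamer as its read frequency for a factor divided by its frequency in the tag-only sample. GST-fused human transcription factors were expressed in yeast, captured on glutathione beads, barcoded with DNA and pooled with that sample, then incubated with 200 nmole of a 16-mer random double-stranded DNA library in Tris/NaCl/DTT/glycerol buffer for 30 min at room temperature. The pools were then washed, crosslinked, proximity-ligated, amplified by PCR and sequenced on an Illumina NextSeq500.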

[2] = molecular target: ETV5 (Homo sapiens, UniProt P41161 1-510); conditions: protein: recombinant; tags: N-terminal GST; dsDNA, one strand shown
Chain of ETV5 (P41161 whole entry): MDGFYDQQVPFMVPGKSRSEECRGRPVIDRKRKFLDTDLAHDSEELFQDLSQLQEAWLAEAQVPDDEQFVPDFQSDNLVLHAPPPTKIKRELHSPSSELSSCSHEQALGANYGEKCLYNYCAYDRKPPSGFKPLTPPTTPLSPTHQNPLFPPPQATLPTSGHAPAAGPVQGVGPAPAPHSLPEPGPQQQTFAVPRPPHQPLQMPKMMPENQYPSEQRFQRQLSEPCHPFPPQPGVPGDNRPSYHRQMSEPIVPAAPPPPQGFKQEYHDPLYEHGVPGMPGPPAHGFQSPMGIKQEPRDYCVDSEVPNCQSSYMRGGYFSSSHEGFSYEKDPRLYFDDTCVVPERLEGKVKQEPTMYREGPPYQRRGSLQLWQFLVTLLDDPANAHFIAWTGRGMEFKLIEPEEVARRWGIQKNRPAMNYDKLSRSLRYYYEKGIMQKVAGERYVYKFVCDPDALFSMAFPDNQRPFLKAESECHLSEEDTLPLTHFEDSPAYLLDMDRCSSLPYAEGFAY
In short: as §1

[3] = molecular target: HSF1 (Homo sapiens, UniProt Q00613 1-529); conditions: protein: recombinant; tags: N-terminal GST; chain copies: 3; dsDNA, one strand shown
Chain of HSF1 (Q00613 whole entry): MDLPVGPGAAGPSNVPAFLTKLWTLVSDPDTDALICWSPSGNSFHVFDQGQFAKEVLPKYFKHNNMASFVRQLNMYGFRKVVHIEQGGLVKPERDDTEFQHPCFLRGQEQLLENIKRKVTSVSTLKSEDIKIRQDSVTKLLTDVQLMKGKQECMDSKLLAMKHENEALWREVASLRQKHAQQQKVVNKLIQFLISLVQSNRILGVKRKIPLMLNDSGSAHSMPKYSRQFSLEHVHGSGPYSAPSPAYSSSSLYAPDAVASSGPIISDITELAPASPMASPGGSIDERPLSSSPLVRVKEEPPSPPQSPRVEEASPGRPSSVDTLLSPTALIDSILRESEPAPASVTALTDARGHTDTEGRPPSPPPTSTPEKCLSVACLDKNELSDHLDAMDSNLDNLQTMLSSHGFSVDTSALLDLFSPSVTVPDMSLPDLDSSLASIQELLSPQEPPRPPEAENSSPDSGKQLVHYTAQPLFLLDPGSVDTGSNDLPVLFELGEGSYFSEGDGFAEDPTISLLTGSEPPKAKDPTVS
In short: as §1

[4] = molecular target: T2, SPIC (Homo sapiens, UniProt Q8N5J4 1-248); conditions: protein: recombinant; tags: N-terminal GST; dsDNA, one strand shown
T2 sequence: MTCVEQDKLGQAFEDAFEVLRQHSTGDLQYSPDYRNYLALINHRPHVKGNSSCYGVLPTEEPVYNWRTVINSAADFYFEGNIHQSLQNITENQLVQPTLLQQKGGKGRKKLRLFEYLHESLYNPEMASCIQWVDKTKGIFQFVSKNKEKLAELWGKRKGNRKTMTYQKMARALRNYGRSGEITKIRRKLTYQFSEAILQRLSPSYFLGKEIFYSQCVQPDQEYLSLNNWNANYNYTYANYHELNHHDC
In short: as §1

[5] = molecular target: ELF4 (Homo sapiens, UniProt Q99607 1-663); conditions: protein: recombinant; tags: N-terminal GST; dsDNA, one strand shown
Chain of ELF4 (Q99607 whole entry): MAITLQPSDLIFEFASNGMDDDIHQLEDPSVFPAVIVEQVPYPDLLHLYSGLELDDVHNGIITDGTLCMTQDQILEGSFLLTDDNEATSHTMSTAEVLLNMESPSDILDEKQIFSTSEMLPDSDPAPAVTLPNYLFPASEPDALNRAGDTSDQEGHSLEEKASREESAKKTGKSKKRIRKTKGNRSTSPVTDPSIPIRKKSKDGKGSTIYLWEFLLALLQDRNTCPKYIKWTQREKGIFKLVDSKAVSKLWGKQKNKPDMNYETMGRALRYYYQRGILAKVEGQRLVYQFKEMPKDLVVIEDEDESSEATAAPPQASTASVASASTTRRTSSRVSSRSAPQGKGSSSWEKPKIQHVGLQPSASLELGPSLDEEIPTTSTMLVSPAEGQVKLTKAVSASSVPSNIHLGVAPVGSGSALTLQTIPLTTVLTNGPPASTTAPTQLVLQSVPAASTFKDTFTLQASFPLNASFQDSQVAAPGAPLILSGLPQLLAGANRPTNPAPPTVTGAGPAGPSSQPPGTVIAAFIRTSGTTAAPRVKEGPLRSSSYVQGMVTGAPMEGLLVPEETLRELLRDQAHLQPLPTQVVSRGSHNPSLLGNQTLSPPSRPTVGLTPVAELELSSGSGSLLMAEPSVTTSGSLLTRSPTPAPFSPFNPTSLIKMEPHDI
In short: as §1

[6] = molecular target: T3, ELK4 (Homo sapiens, UniProt P28324-2 1-405); conditions: protein: recombinant; tags: N-terminal GST; dsDNA, one strand shown
T3 sequence: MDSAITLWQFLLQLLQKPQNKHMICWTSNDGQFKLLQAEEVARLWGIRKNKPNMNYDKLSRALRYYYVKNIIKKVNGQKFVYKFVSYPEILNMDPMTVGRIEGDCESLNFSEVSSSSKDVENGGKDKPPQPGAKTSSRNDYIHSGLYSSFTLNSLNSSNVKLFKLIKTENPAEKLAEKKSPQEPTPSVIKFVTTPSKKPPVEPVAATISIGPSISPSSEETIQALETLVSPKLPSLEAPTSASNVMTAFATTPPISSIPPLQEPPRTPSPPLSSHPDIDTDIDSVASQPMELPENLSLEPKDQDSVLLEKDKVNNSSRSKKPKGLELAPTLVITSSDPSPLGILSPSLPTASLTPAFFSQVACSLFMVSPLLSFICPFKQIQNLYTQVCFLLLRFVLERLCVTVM
In short: as §1

[7] = molecular target: T4, ETV2 (Homo sapiens, UniProt O00321 1-342); conditions: protein: recombinant; tags: N-terminal GST; dsDNA, one strand shown
T4 sequence: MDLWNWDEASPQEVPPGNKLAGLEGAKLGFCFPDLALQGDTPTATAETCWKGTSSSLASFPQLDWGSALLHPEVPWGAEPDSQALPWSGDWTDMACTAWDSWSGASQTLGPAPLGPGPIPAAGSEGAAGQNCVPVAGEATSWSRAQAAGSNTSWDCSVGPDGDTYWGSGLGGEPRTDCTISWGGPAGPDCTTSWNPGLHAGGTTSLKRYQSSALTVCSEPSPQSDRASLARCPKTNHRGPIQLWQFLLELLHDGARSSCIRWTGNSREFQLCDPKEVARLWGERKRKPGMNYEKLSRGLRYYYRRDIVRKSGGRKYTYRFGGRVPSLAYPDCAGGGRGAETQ
In short: as §1

[8] = molecular target: T5, ELF3 (Homo sapiens, UniProt P78545 1-371); conditions: protein: recombinant; tags: N-terminal GST; dsDNA, one strand shown
T5 sequence: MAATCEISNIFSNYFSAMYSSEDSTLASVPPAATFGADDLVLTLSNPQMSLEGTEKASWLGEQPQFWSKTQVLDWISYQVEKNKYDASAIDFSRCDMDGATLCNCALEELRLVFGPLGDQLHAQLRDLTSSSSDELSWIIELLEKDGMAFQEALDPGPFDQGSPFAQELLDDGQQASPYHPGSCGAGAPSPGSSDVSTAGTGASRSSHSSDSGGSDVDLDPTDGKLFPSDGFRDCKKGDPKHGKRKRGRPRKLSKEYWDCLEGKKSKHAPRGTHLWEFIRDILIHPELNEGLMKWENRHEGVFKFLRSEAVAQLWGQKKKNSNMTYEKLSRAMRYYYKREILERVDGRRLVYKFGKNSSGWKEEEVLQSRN
In short: as §1

[9] = molecular target: CRX (Homo sapiens, UniProt O43186 1-299); conditions: protein: recombinant; tags: N-terminal GST; dsDNA, one strand shown
Chain of CRX (O43186 whole entry): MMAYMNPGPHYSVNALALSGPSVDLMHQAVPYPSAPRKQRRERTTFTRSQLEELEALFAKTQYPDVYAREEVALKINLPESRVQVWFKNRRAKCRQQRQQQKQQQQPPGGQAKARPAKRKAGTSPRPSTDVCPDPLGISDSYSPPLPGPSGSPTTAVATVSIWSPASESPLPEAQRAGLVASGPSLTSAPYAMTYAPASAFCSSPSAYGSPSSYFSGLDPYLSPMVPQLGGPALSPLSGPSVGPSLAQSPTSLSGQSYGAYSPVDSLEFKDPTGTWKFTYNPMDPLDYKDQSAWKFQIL
In short: as §1

[10] = molecular target: ETV1 (Homo sapiens, UniProt P50549 1-477); conditions: protein: recombinant; tags: N-terminal GST; dsDNA, one strand shown
Chain of ETV1 (P50549 whole entry): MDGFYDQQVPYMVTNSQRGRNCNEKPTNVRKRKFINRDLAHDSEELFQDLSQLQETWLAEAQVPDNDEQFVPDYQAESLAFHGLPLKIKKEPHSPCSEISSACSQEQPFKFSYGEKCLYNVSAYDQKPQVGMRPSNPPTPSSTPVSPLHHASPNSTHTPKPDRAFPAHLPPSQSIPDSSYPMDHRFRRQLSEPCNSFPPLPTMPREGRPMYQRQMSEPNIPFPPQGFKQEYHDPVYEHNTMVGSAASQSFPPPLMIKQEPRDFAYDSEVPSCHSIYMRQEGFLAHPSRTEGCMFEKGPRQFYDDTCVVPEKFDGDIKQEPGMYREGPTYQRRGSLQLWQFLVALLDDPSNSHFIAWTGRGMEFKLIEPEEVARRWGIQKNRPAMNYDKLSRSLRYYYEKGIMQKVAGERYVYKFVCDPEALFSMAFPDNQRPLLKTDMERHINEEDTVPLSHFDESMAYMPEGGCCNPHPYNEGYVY
In short: as §1

[11] = molecular target: T6, ERF (Homo sapiens, UniProt P50548 1-548); conditions: protein: recombinant; tags: N-terminal GST; dsDNA, one strand shown
T6 sequence: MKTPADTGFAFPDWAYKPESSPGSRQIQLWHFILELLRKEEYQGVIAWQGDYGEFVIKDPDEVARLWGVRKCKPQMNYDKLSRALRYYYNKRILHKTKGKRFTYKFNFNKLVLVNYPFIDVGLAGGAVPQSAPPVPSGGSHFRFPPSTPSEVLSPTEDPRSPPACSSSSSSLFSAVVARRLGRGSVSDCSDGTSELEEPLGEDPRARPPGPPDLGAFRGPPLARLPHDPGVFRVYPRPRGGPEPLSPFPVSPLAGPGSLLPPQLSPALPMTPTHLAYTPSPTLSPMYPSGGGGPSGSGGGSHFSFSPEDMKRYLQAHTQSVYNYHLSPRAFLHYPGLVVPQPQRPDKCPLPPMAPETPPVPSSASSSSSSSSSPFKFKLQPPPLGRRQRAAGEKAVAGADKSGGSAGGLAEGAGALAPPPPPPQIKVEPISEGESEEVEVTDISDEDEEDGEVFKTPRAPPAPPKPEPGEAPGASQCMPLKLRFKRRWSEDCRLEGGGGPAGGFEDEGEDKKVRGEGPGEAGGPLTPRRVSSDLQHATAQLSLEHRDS
In short: as §1

[12] = molecular target: T7, ETV3L (Homo sapiens, UniProt Q6ZN32 1-361); conditions: protein: recombinant; tags: N-terminal GST; dsDNA, one strand shown
T7 sequence: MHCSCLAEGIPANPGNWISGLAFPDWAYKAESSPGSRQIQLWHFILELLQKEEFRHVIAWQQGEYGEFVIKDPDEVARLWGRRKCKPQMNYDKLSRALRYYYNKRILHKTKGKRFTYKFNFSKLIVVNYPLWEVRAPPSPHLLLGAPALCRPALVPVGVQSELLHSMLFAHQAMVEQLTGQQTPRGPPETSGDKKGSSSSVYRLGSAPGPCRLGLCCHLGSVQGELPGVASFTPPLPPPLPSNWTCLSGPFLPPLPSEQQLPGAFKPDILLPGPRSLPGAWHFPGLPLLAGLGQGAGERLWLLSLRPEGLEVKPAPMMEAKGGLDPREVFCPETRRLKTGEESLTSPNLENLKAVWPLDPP
In short: as §1

[13] = molecular target: T8, ETS2 (Homo sapiens, UniProt P15036 1-469); conditions: protein: recombinant; tags: N-terminal GST; dsDNA, one strand shown
T8 sequence: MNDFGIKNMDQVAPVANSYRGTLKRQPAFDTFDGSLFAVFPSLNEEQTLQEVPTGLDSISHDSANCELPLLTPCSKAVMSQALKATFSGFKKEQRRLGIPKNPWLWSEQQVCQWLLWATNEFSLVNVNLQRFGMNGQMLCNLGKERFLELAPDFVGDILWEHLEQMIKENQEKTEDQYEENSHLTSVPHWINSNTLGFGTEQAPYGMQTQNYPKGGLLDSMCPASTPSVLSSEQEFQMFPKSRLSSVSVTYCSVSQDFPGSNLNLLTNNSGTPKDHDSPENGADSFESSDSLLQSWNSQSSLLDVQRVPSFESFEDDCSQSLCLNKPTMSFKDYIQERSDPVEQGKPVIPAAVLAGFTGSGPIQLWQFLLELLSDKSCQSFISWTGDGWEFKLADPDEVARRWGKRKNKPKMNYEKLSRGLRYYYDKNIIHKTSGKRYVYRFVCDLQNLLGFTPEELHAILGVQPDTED
In short: as §1

[14] = molecular target: T9, SPDEF (Homo sapiens, UniProt O95238 1-335); conditions: protein: recombinant; tags: N-terminal GST; dsDNA, one strand shown
T9 sequence: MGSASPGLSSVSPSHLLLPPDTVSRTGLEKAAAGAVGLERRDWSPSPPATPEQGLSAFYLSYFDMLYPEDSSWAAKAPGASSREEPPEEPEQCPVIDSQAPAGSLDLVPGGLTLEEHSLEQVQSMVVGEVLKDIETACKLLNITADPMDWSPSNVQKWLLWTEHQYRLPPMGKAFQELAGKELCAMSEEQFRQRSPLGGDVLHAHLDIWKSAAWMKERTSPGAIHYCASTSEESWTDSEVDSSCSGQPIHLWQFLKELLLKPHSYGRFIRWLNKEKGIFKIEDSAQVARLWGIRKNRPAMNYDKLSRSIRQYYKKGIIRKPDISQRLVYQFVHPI
In short: as §1

[15] = molecular target: T10, ETV7 (Homo sapiens, UniProt Q9Y603 1-341); conditions: protein: recombinant; tags: N-terminal GST; dsDNA, one strand shown
T10 sequence: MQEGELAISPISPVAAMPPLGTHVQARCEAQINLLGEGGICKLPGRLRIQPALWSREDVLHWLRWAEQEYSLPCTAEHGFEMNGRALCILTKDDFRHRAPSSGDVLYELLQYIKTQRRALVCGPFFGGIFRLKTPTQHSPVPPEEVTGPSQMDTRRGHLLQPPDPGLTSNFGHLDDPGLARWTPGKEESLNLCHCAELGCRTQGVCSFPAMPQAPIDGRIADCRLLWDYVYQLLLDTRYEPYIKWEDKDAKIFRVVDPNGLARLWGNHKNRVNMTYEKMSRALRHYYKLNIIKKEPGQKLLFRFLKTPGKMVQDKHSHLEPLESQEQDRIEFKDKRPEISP
In short: as §1

[16] = molecular target: T11, ELF5 (Homo sapiens, UniProt Q9UKW6-2 1-255); conditions: protein: recombinant; tags: N-terminal GST; dsDNA, one strand shown
T11 sequence: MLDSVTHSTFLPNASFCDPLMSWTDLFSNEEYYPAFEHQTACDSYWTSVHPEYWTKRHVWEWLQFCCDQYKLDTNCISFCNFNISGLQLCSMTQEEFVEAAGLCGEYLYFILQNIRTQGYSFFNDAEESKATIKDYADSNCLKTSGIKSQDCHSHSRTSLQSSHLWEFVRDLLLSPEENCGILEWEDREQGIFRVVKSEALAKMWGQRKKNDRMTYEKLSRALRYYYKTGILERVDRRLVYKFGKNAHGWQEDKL
In short: as §1

[17] = molecular target: T12, ETV3 (Homo sapiens, UniProt P41162-2 1-143); conditions: protein: recombinant; tags: N-terminal GST; dsDNA, one strand shown
T12 sequence: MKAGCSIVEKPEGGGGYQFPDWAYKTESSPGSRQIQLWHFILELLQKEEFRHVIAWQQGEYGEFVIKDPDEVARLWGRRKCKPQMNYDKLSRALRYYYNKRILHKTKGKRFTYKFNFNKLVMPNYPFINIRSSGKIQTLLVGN
In short: as §1

[18] = molecular target: ETV6 (Homo sapiens, UniProt P41212 1-452); conditions: protein: recombinant; tags: N-terminal GST; dsDNA, one strand shown
Chain of ETV6 (P41212 whole entry): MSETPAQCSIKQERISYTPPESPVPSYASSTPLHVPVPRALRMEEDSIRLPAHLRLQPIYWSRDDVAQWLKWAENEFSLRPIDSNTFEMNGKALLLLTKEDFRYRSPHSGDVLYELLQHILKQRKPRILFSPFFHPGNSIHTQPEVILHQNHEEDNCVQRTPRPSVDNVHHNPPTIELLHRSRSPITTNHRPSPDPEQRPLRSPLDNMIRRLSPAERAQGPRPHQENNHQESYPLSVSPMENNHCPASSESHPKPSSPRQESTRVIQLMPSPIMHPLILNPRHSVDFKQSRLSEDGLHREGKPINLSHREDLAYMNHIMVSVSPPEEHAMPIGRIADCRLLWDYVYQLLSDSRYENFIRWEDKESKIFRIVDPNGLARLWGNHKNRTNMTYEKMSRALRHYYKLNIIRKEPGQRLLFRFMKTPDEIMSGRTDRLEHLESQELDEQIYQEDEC
In short: as §1

TTCATT
binding signal [1]: 1.23 fold enrichment (6-mer frequency, TF over GST control) | binding signal [2]: 1.29 fold enrichment (6-mer frequency, TF over GST control) | binding signal [3]: 1.12 fold enrichment (6-mer frequency, TF over GST control) | binding signal [4]: 1.37 fold enrichment (6-mer frequency, TF over GST control) | binding signal [5]: 1.21 fold enrichment (6-mer frequency, TF over GST control) | binding signal [6]: 1.29 fold enrichment (6-mer frequency, TF over GST control) | binding signal [7]: 1.17 fold enrichment (6-mer frequency, TF over GST control) | binding signal [8]: 1.12 fold enrichment (6-mer frequency, TF over GST control) | binding signal [9]: 1.15 fold enrichment (6-mer frequency, TF over GST control) | binding signal [10]: 1.21 fold enrichment (6-mer frequency, TF over GST control) | binding signal [11]: 1.31 fold enrichment (6-mer frequency, TF over GST control) | binding signal [12]: 1.3 fold enrichment (6-mer frequency, TF over GST control) | binding signal [13]: 1.27 fold enrichment (6-mer frequency, TF over GST control) | binding signal [14]: 1.24 fold enrichment (6-mer frequency, TF over GST control) | binding signal [15]: 1.23 fold enrichment (6-mer frequency, TF over GST control) | binding signal [16]: 1.18 fold enrichment (6-mer frequency, TF over GST control) | binding signal [17]: 1.16 fold enrichment (6-mer frequency, TF over GST control) | binding signal [18]: 1.18 fold enrichment (6-mer frequency, TF over GST control)

Reference: paper PMC7862700, “An all-to-all approach to the identification of sequence-specific readers for epigenetic DNA modifications on cytosine”
